Measured values as given in PubChem BioAssay (NCI).
Compounds without any hit were thinned out: in the full panel of roughly 83,000, 20% have a hit.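 A percent growth of 40 corresponds to 60% growth inhibition; 0 means no net growth; -100 means all cells died. Active threshold: below 10.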 Active and inactive are the calls of the source.

Tests used:
Assay in all cases: NCI-60 one-dose screen, 48 h (100 = growth as untreated, 0 = no growth, -100 = all killed)
Conditions in all cases: 10 µM unless noted
[1] = system: DU-145 prostate
[2] = system: K-562 leukemia
[3] = system: MALME-3M melanoma
[4] = system: MDA-MB-231 breast
[5] = system: RXF 393 renal
[6] = system: SF-268 CNS
[7] = system: SF-295 CNS
[8] = system: SF-539 CNS
[9] = system: UACC-257 melanoma
[10] = system: M14 melanoma

Measured: growth

CC1=C(C)C(=O)C(Nc2ccc3c(c2)OCCO3)=C(Br)C1=O
inactive: [1] 107% | [3] 122% | [4] 88.3% | [5] 100% | [6] 97.8% | [7] 94.7% | [8] 105% | [9] 102% | [10] 106%
active: [2] 4.46%

O=C(O)CC1CCN(c2ccc3nnc(Cl)n3n2)CC1
inactive: [1] 107% | [2] 105% | [3] 102% | [4] 112% | [5] 109% | [6] 100% | [7] 102% | [8] 102% | [9] 109% | [10] 94.6%

O=S(=O)(Oc1ccc(-c2cn3ccoc3n2)cc1)C1CCCCC1
inactive: [1] 107% | [2] 89.5% | [3] 103% | [4] 105% | [5] 122% | [6] 108% | [7] 93.8% | [8] 97% | [9] 106% | [10] 104%

C#C[C@]1(O)CC[C@H]2[C@@H]3CC=C4c5sc(Nc6ncccc6C)nc5CC[C@]4(C)[C@H]3CC[C@@]21C
inactive: [1] 36.8% | [4] 12.8%
active: [2] -9.62% | [3] -19% | [5] -75.3% | [6] 7.66% | [7] -70% | [8] -56.4% | [9] -35.8% | [10] -55.9%

O=C1[C@@H]2Cc3c([nH]c4ccccc34)[C@H](c3ccc(Br)cc3)N2C(=O)CN1C1CCN(Cc2c(Cl)cccc2Cl)CC1
inactive: [1] 96.3% | [2] 74.2% | [3] 107% | [4] 89% | [5] 120% | [6] 81.3% | [7] 100% | [8] 105% | [9] 102% | [10] 92.8%

Cn1cc(-c2nn3cc(-c4ccncc4)nc3s2)c2cc(Br)ccc21
active: [2] 4.34%
inactive: [1] 75.1% | [3] 56.8% | [4] 78.5% | [5] 65.4% | [6] 68.8% | [7] 38.5% | [8] 80.4% | [9] 98.3% | [10] 52%

C=C(C)[C@@H]1CC[C@]2(C(=O)NC3CCCCC3)CC[C@]3(C)[C@H](CC[C@@H]4[C@@]5(C)CC[C@H](N)C(C)(C)[C@@H]5CC[C@]43C)[C@@H]12
inactive: [1] 105% | [3] 95.3% | [4] 108% | [5] 93.7% | [6] 91.6% | [7] 103% | [8] 98.5% | [9] 105% | [10] 103%
active: [2] -34.7%

COc1cc(C(=O)c2cc(C(C)=O)c3c(C)cccn23)cc(OC)c1OC
inactive: [1] 107% | [2] 94.6% | [3] 89.1% | [4] 76.1% | [5] 81.1% | [6] 106% | [7] 109% | [8] 97.5% | [9] 98.2% | [10] 96.1%

COc1ccc2c(c1)c(/C=N/Nc1ccnc3cc(Cl)ccc13)cn2C
active: [1] -93.3% | [2] -48.1% | [3] -77.2% | [4] -82.8% | [5] -81.1% | [6] -67.1% | [7] -84.4% | [8] -82.9% | [9] -84.2% | [10] -72%

O=C(NNc1nc2cc(F)cc(F)c2n2cccc12)c1cccnn1
inactive: [1] 20.8% | [2] 12.8% | [3] 21.4% | [4] 30.2% | [5] 22.3% | [6] 12%
active: [7] 9.98% | [8] 3.8% | [9] 3.33% | [10] 7.06%

CNC(=O)c1cc(-c2ccc(NC(=S)Nc3cccc(C(F)(F)F)c3)cc2)nc2cccnc12
inactive: [1] 103% | [2] 90.8% | [3] 112% | [4] 96.5% | [5] 107% | [6] 106% | [7] 93.3% | [8] 100% | [9] 104% | [10] 99.3%

C=C(C=O)[C@@H]1CC[C@]2(C(=O)O)CC[C@]3(C)C(CC[C@@H]4[C@@](C)(CCC#N)[C@H](C(=C)C=O)CC[C@]43C)[C@@H]12 (stereo not given in full)
active: [2] 4.17% | [3] 5.28%
inactive: [1] 43.2% | [4] 43.8% | [5] 44% | [6] 64.9% | [7] 62.7% | [8] 13.4% | [9] 12.4% | [10] 13.2%
